Our source for the binding signal values is article PMC7862700, “An all-to-all approach to the identification of sequence-specific readers for epigenetic DNA modifications on cytosine”.

Test in all cases: DAPPL (digital affinity profiling via proximity ligation, sequencing); 10 mM Tris-HCl pH 7.5, 50 mM NaCl, 1 mM DTT, 4% glycerol, room temperature, 30 min; GST-TFs on glutathione beads, 16-mer random dsDNA library, 0.1% formaldehyde crosslink after washing; high values mean tight binding
Conditions in all cases: protein: recombinant; tags: N-terminal GST; dsDNA, one strand shown

For one assay, the target named is ETV5 (Homo sapiens, UniProt P41161 1-510). In short, it runs like this:
(§1)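 Each value of binding signal is a hexamer's read frequency for a factor divided by the same hexamer's frequency in the tag-only sample. Barcoded, bead-captured GST fusions of human transcription factors made in yeast were pooled with that sample and incubated with 200 nmole of a random double-stranded 16-mer DNA library in Tris/NaCl/DTT/glycerol buffer at room temperature for 30 min. Washing, 0.1% formaldehyde crosslinking, proximity ligation, PCR and Illumina NextSeq500 sequencing followed.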

Another assay deals with T1, ERF (Homo sapiens, UniProt P50548 1-548).
T1 sequence: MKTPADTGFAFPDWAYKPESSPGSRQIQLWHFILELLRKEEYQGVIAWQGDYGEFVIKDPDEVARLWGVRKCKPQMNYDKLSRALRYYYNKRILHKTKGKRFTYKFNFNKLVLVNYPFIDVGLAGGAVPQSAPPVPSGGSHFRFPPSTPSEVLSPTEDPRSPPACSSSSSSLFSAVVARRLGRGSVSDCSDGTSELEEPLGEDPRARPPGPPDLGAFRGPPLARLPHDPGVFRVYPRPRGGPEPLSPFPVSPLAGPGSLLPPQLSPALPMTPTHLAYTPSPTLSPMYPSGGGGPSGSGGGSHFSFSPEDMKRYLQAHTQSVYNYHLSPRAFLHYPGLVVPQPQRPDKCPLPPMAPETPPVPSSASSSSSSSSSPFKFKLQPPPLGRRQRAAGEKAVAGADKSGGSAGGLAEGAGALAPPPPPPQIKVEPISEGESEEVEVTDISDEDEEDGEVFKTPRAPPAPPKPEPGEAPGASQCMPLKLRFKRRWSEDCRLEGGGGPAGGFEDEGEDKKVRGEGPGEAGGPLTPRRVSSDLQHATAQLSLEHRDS
In short, it runs like this:
as §1

In a further assay the target is T2, ELK1 (Homo sapiens, UniProt P19419 1-428).
T2 sequence: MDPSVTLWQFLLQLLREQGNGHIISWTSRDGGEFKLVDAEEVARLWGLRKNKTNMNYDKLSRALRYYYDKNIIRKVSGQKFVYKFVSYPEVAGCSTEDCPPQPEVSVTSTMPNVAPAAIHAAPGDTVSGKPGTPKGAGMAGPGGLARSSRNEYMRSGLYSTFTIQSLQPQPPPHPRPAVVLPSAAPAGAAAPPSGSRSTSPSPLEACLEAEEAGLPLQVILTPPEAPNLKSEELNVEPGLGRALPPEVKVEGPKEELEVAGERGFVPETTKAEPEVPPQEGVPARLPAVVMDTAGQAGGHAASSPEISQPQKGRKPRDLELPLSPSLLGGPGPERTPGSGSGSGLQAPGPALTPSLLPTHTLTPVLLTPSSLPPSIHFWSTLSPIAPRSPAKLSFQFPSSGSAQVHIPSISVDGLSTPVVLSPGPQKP
In short, it runs like this: as §1

In a further assay the target is ELF1 (Homo sapiens, UniProt P32519 1-619). Summed up: as §1
In the next assay the target is T3, EHF (Homo sapiens, UniProt Q9NZC4 1-300).
T3 sequence: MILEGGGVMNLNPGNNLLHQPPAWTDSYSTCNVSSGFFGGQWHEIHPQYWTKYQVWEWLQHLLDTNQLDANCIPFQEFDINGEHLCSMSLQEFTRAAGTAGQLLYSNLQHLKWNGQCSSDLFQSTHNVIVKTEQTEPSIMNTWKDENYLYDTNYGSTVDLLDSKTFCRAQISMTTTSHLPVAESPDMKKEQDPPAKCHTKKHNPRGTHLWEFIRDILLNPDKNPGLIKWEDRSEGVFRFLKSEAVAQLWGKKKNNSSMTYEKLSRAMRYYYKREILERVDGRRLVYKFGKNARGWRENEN
In short, it runs like this:
as §1

A further assay has as its target SPI1 (Homo sapiens, UniProt P17947 1-270). In short, it runs like this:
as §1

The next assay has as its target SPIB (Homo sapiens, UniProt Q01892 1-262). In short, it runs like this: as §1
In another assay the target is T4, SPIC (Homo sapiens, UniProt Q8N5J4 1-248).
T4 sequence: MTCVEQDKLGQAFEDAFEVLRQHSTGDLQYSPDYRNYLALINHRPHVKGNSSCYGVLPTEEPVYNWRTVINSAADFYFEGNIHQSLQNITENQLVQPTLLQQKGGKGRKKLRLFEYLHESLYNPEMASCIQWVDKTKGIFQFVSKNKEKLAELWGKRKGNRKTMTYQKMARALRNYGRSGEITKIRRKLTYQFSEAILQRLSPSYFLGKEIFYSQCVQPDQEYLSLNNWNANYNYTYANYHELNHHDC
In short, it runs like this:
as §1

Another assay concerns the target ELF4 (Homo sapiens, UniProt Q99607 1-663). Summed up:
as §1

In another assay the target is T5, ELK4 (Homo sapiens, UniProt P28324-2 1-405).
T5 sequence: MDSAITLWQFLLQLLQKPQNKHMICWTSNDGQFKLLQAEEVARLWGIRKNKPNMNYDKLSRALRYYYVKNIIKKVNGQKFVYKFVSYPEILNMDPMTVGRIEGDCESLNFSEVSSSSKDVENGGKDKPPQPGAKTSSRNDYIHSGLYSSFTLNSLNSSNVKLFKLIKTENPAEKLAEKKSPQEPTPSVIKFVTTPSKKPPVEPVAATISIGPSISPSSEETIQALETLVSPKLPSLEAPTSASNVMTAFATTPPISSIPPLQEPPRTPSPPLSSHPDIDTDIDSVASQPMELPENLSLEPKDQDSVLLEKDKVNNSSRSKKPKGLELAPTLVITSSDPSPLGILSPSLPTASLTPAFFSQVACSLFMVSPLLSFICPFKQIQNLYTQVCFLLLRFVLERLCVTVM
Summed up:
as §1

The target in a further assay is T6, ELF3 (Homo sapiens, UniProt P78545 1-371).
T6 sequence: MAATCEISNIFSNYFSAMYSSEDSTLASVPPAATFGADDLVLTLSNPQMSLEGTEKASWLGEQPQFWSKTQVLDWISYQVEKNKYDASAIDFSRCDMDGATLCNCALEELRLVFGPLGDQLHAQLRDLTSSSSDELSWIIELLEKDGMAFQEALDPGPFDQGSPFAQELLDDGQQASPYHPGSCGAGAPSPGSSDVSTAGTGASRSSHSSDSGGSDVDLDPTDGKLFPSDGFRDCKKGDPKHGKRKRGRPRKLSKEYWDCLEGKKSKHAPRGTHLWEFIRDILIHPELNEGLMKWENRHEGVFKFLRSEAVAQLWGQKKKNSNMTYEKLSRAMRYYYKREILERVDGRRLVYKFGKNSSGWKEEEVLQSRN
In short, it runs like this:
as §1

Another assay deals with ETV1 (Homo sapiens, UniProt P50549 1-477). Summed up:
as §1

A further assay concerns the target T7, ETV3L (Homo sapiens, UniProt Q6ZN32 1-361).
T7 sequence: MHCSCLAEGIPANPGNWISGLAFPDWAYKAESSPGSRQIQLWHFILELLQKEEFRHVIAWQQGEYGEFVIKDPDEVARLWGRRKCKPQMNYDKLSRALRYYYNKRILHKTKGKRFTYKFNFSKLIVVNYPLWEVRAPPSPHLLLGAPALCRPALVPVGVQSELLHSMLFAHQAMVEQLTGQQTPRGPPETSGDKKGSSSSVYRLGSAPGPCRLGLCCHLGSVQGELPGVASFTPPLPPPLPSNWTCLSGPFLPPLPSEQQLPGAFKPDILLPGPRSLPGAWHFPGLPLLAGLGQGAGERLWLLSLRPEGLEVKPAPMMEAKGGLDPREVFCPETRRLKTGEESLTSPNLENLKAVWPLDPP
Summed up: as §1

For a further assay, the target named is T8, ETS2 (Homo sapiens, UniProt P15036 1-469).
T8 sequence: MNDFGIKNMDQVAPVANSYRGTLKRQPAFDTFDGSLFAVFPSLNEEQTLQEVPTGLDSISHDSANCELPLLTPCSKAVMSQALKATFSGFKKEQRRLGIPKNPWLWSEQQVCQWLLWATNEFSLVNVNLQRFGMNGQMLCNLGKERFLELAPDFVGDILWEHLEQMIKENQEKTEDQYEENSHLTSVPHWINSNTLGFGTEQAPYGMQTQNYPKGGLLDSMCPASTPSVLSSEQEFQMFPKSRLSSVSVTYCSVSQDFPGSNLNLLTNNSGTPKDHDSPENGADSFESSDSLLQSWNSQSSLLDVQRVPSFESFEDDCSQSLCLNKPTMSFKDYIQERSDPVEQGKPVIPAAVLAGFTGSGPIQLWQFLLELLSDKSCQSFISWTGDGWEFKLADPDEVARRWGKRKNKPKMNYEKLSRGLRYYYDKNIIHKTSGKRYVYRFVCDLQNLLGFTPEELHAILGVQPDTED
In short, it runs like this:
as §1

Another assay deals with T9, SPDEF (Homo sapiens, UniProt O95238 1-335).
T9 sequence: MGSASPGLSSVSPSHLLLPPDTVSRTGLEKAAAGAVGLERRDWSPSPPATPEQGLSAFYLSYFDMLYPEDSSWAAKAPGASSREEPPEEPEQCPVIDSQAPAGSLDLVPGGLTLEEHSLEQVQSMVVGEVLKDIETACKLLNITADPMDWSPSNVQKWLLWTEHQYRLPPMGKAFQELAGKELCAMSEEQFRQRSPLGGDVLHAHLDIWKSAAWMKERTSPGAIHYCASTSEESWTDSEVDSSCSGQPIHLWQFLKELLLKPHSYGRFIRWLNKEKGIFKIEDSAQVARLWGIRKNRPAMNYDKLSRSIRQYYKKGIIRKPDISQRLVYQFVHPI
In short, it runs like this:
as §1

The target in another assay is T10, ETV7 (Homo sapiens, UniProt Q9Y603 1-341).
T10 sequence: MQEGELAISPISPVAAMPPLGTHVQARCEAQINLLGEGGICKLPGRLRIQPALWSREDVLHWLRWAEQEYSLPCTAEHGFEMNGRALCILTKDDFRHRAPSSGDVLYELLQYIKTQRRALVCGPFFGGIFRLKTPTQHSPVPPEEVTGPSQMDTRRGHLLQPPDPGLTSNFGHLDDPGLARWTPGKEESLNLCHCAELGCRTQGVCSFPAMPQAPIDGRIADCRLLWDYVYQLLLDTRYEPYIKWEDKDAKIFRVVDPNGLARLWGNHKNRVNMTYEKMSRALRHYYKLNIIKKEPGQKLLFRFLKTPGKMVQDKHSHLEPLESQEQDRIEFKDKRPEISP
In short, it runs like this:
as §1

A further assay addresses ETV6 (Homo sapiens, UniProt P41212 1-452). Summed up: as §1

Sequence of ETV5 (P41161 whole entry, the tested form may be a part): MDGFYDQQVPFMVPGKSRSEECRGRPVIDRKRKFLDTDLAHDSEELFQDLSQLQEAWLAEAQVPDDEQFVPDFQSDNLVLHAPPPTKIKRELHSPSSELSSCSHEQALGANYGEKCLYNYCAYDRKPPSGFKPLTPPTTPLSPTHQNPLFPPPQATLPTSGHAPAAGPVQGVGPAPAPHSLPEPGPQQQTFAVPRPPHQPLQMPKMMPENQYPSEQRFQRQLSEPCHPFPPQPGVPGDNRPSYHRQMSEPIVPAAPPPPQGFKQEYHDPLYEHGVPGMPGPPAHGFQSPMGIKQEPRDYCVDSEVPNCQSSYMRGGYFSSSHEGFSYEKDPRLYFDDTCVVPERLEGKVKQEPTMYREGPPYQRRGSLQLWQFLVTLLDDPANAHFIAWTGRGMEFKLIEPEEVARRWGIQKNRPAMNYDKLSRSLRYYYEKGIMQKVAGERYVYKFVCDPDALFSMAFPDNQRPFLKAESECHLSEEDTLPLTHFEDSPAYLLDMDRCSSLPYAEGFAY
Sequence of ETV6 (P41212 whole entry): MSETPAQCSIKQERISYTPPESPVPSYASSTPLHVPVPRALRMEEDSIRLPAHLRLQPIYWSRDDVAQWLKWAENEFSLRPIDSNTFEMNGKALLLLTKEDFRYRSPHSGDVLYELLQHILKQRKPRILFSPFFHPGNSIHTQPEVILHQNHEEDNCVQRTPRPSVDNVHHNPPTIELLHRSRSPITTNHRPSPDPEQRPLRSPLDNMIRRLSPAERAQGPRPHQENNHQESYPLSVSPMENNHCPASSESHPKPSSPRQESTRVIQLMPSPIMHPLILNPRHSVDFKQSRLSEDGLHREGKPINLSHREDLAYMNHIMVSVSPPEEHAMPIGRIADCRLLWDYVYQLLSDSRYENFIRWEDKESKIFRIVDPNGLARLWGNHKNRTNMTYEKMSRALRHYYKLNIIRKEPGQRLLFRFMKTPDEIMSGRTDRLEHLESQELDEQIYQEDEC
Sequence of SPIB (Q01892 whole entry): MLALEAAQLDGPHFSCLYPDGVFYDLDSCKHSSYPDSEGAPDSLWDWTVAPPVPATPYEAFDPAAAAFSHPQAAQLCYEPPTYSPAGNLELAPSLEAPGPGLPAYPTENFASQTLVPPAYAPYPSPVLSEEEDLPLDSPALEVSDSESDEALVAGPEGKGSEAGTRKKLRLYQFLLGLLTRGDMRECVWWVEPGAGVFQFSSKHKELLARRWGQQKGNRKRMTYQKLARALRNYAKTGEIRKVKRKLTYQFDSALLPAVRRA
Sequence of ELF4 (Q99607 whole entry): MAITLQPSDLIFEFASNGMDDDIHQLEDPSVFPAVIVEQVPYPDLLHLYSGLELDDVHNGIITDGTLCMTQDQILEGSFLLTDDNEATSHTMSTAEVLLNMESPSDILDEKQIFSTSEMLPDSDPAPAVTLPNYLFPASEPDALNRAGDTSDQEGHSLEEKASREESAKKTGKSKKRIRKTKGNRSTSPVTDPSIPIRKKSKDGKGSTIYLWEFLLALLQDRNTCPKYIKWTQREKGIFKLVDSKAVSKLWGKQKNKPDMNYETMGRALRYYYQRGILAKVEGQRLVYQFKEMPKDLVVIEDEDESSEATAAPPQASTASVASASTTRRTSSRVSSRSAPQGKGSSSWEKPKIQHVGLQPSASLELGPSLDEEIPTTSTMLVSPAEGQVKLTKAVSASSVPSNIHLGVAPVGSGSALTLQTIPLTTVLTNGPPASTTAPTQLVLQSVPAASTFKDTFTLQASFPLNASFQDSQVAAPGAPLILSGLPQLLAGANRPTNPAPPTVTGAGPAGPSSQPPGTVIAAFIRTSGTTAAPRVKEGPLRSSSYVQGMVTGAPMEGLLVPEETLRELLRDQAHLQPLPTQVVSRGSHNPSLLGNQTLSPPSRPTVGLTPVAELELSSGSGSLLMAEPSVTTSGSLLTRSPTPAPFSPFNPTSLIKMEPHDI
Sequence of ELF1 (P32519 whole entry): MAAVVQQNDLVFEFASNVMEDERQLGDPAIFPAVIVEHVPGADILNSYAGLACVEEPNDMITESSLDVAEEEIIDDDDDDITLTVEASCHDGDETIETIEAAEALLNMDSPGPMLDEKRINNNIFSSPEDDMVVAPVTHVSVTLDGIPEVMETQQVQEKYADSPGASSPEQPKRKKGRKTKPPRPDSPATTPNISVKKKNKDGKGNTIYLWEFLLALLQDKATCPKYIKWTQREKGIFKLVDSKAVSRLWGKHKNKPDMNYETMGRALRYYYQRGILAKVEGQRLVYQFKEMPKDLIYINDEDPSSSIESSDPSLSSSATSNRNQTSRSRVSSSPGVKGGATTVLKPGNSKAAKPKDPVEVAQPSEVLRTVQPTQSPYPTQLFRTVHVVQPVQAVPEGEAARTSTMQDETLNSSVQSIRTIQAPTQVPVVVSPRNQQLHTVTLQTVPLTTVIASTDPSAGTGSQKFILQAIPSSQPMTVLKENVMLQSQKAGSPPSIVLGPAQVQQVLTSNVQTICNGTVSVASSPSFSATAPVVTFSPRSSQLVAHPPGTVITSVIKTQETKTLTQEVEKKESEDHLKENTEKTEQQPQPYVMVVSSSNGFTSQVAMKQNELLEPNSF
Sequence of ETV1 (P50549 whole entry): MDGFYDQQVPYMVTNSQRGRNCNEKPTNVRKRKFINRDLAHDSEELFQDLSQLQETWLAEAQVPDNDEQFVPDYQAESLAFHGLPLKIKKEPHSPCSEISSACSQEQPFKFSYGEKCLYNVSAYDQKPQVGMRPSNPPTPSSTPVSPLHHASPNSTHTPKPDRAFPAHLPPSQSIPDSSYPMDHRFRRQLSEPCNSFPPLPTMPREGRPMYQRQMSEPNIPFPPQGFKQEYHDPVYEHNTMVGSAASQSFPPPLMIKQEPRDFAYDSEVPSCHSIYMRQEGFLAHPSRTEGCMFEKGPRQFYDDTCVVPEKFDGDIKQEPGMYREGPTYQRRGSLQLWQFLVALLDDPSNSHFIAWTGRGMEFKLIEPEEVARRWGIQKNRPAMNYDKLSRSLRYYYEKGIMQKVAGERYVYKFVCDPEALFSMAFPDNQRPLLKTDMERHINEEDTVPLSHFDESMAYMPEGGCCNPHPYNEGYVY

With CATAAG, the binding signal with ETV5 was 1 fold enrichment (6-mer frequency, TF over GST control); with ERF, 1 fold enrichment (6-mer frequency, TF over GST control).
With GTCTAT, the binding signal with ELK1 is 1.04 fold enrichment (6-mer frequency, TF over GST control); in the assay with ELF1, 1.08 fold enrichment (6-mer frequency, TF over GST control); in the assay with EHF it was 1.1 fold enrichment (6-mer frequency, TF over GST control); in the assay with SPI1, 1.03 fold enrichment (6-mer frequency, TF over GST control); with SPIB, 1.01 fold enrichment (6-mer frequency, TF over GST control); with ETV5 it was 1.07 fold enrichment (6-mer frequency, TF over GST control). Besides, the binding signal with SPIC was 1.18 fold enrichment (6-mer frequency, TF over GST control); with ELF4, 1.11 fold enrichment (6-mer frequency, TF over GST control); with ELK4, 1 fold enrichment (6-mer frequency, TF over GST control); in the assay with ELF3 it was 1.12 fold enrichment (6-mer frequency, TF over GST control); in the assay with ETV1, 1.04 fold enrichment (6-mer frequency, TF over GST control); with ERF, 1.14 fold enrichment (6-mer frequency, TF over GST control). Also, the binding signal with ETV3L is 1.05 fold enrichment (6-mer frequency, TF over GST control); with ETS2, 1.01 fold enrichment (6-mer frequency, TF over GST control); with SPDEF it was 1.08 fold enrichment (6-mer frequency, TF over GST control); with ETV7, 1.07 fold enrichment (6-mer frequency, TF over GST control); in the assay with ETV6, 1.03 fold enrichment (6-mer frequency, TF over GST control).
